For one molecule, inhibition results are on record in ChEMBL document CHEMBL1961873, “Compounds: GSK PKIS; Assays: Nanosyn kinase panel” (2012).

Assay [1] has as its target Sphingosine kinase 1 (Homo sapiens) (UniProt Q9NYA1). The settings on record: at 1 µM.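 Also: mean SPHK1 inhibition value reported from the GSK PKIS kinase panel screen.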
The target in assay [2] is T1, Sphingosine kinase 2 (Homo sapiens) (UniProt Q9NRA0).
T1 sequence (whole entry): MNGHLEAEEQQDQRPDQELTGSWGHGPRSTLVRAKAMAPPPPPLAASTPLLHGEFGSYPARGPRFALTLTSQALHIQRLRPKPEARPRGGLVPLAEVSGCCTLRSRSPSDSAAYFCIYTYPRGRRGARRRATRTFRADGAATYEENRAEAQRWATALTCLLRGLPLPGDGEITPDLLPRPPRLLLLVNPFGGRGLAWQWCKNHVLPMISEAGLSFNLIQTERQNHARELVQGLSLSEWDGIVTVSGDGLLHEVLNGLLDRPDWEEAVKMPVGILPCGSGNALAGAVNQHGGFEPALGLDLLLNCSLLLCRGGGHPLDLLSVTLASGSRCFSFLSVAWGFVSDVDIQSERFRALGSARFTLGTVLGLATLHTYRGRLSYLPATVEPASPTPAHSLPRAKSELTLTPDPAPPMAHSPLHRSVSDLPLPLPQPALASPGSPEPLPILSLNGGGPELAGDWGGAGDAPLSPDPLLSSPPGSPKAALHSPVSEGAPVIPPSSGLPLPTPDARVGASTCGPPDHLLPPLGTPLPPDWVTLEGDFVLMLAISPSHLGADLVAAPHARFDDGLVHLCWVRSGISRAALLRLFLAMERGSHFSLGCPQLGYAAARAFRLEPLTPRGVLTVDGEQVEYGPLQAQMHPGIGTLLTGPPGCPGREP
As to conditions: at 0.1 µM.

Assay [3] deals with T1, Sphingosine kinase 2 (Homo sapiens). As to conditions: at 1 µM.
For assay [4], the target named is Casein kinase II subunit alpha (Homo sapiens) (UniProt P68400). As to conditions: at 0.1 µM.
Chain of Casein kinase II subunit alpha (Homo sapiens) (P68400 whole entry, looked up): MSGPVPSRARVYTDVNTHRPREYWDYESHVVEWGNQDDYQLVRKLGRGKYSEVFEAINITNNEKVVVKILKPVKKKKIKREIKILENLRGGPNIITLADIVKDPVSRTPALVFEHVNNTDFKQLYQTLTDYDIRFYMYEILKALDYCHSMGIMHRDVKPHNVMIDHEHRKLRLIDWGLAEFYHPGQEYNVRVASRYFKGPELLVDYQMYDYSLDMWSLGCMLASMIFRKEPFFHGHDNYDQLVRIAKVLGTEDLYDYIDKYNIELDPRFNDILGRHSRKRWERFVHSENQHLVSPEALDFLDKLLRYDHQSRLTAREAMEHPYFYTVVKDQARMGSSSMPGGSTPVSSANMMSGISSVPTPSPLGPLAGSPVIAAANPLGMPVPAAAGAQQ
For assay [5] the target is unchanged. As to conditions: at 1 µM.
For assay [6], the target named is T2, Inhibitor of nuclear factor kappa-B kinase subunit alpha (Homo sapiens) (UniProt O15111).
T2 sequence (whole entry): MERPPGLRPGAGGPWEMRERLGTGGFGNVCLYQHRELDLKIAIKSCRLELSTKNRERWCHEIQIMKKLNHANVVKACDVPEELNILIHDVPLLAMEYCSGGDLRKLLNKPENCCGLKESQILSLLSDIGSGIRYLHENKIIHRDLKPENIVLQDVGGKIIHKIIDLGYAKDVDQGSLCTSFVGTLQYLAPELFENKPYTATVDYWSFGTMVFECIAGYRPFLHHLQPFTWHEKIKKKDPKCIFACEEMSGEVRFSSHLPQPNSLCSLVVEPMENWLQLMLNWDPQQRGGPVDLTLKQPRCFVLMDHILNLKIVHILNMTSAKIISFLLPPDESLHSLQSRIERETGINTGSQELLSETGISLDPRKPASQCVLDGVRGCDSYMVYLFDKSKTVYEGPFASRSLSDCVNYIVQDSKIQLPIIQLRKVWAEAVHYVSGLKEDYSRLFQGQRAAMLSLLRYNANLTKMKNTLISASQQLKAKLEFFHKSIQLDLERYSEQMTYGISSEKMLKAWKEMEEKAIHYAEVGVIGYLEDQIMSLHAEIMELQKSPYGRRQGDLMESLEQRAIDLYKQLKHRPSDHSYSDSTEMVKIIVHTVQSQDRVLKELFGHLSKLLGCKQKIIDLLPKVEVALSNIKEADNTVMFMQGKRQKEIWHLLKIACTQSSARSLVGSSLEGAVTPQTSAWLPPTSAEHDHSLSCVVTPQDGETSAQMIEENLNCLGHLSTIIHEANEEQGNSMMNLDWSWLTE
As to conditions: at 0.1 µM.

In assay [7] the target is T2, Inhibitor of nuclear factor kappa-B kinase subunit alpha (Homo sapiens). As to conditions: at 1 µM.
The target in assay [8] is T3, Inhibitor of nuclear factor kappa-B kinase subunit beta (Homo sapiens) (UniProt O14920).
T3 sequence (whole entry): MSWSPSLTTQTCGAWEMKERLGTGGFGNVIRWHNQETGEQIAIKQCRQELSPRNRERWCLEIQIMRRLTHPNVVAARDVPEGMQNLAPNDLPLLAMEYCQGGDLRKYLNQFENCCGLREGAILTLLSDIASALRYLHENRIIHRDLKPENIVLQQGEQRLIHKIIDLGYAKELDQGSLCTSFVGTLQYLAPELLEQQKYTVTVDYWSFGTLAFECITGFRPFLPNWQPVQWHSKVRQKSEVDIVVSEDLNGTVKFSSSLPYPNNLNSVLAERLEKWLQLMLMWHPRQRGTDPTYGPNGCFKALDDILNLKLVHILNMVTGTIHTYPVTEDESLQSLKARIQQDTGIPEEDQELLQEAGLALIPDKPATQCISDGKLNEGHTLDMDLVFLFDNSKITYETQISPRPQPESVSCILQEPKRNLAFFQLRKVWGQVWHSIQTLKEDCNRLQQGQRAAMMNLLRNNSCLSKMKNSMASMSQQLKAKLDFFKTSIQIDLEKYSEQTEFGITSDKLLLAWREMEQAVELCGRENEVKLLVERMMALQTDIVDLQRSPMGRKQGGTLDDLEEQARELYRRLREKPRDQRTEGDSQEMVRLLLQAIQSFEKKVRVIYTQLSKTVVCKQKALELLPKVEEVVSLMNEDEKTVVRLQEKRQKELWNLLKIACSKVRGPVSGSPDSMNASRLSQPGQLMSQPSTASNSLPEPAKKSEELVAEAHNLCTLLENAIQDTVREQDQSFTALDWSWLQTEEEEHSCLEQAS
As to conditions: at 0.1 µM.

Assay [9] has as its target T3, Inhibitor of nuclear factor kappa-B kinase subunit beta (Homo sapiens). As to conditions: at 1 µM.
For assay [10], the target named is T4, Inhibitor of nuclear factor kappa-B kinase subunit epsilon (Homo sapiens) (UniProt Q14164).
T4 sequence (whole entry): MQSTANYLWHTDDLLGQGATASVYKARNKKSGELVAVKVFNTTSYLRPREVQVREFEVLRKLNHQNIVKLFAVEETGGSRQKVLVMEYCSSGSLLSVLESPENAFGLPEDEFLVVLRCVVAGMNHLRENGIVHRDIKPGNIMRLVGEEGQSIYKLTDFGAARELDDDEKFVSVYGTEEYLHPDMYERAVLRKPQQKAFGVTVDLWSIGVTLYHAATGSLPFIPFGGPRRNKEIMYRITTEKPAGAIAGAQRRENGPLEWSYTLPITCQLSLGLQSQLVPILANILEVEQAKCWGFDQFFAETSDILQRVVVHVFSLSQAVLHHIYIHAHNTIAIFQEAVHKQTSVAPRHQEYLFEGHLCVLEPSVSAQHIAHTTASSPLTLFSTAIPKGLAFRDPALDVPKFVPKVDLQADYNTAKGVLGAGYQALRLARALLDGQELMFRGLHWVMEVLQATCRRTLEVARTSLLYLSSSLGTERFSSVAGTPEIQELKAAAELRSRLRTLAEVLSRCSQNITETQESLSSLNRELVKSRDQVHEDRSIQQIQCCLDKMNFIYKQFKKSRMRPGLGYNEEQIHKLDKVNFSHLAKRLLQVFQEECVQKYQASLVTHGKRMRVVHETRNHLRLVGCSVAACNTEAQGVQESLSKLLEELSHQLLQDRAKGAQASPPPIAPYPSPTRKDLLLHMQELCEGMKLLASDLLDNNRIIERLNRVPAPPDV
The settings on record: at 0.1 µM.

The target in assay [11] is T4, Inhibitor of nuclear factor kappa-B kinase subunit epsilon (Homo sapiens). As to conditions: at 1 µM.
The target in assay [12] is T5, Serine/threonine-protein kinase Nek1 (Homo sapiens) (UniProt Q96PY6).
T5 sequence (whole entry): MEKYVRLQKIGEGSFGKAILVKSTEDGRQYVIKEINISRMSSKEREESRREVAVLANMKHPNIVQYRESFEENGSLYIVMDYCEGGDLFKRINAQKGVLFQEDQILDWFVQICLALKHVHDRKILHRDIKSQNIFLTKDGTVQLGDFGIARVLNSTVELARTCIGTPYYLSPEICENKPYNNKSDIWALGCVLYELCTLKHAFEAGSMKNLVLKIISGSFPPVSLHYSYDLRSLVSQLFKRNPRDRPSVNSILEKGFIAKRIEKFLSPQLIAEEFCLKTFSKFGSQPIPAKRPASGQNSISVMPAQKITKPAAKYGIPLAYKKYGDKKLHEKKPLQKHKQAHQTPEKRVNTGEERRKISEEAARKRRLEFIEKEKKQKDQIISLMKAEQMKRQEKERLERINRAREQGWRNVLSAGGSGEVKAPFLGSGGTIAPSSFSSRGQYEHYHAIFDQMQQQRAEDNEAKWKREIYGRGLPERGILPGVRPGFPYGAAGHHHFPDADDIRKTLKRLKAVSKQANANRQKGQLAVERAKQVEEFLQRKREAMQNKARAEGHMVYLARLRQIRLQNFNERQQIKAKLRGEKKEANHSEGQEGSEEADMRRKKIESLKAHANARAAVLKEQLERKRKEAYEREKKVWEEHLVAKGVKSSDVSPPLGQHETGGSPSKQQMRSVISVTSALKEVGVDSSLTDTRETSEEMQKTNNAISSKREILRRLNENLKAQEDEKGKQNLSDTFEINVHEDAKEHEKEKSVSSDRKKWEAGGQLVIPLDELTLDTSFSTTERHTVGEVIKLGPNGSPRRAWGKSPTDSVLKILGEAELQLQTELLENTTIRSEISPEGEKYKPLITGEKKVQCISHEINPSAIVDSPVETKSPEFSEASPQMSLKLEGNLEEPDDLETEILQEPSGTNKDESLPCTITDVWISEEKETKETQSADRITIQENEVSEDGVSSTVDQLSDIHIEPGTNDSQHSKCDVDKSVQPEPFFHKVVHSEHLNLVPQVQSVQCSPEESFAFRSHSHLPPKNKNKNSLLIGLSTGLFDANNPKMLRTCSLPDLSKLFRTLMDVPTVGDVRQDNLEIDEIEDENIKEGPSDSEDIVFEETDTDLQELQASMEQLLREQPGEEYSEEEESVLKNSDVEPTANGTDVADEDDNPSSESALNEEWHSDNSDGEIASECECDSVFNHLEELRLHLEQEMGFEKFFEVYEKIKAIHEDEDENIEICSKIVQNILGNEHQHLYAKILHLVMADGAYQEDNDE
As to conditions: at 0.1 µM.

The target in assay [13] is T5, Serine/threonine-protein kinase Nek1 (Homo sapiens). The settings on record: at 1 µM.
In assay [14] the target is T6, Serine/threonine-protein kinase Nek2 (Homo sapiens) (UniProt P51955).
T6 sequence (whole entry): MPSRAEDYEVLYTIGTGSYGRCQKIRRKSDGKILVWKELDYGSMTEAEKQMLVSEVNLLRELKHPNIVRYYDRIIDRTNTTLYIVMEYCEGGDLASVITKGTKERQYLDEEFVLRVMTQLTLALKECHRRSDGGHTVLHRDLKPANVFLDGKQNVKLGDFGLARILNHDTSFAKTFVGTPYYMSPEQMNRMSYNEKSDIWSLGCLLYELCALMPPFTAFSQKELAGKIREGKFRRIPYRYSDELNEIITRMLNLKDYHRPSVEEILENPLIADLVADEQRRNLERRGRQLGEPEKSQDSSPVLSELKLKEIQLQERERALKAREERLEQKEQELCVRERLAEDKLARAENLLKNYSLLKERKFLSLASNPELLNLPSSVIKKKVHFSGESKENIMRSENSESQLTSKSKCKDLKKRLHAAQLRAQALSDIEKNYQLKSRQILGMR
The settings on record: at 0.1 µM.

The target of assay [15] is T6, Serine/threonine-protein kinase Nek2 (Homo sapiens). As to conditions: at 1 µM.
Assay [16] has as its target Serine/threonine-protein kinase Nek6 (Homo sapiens) (UniProt Q9HC98). The settings on record: at 0.1 µM.
Assay [17] shares this target. As to conditions: at 1 µM.
Assay [18] concerns the target Serine/threonine-protein kinase Nek7 (Homo sapiens) (UniProt Q8TDX7). The settings on record: at 0.1 µM.
Assay [19] shares this target. As to conditions: at 1 µM.
Assay [20] addresses T7, Serine/threonine-protein kinase Nek9 (Homo sapiens) (UniProt Q8TD19).
T7 sequence (whole entry): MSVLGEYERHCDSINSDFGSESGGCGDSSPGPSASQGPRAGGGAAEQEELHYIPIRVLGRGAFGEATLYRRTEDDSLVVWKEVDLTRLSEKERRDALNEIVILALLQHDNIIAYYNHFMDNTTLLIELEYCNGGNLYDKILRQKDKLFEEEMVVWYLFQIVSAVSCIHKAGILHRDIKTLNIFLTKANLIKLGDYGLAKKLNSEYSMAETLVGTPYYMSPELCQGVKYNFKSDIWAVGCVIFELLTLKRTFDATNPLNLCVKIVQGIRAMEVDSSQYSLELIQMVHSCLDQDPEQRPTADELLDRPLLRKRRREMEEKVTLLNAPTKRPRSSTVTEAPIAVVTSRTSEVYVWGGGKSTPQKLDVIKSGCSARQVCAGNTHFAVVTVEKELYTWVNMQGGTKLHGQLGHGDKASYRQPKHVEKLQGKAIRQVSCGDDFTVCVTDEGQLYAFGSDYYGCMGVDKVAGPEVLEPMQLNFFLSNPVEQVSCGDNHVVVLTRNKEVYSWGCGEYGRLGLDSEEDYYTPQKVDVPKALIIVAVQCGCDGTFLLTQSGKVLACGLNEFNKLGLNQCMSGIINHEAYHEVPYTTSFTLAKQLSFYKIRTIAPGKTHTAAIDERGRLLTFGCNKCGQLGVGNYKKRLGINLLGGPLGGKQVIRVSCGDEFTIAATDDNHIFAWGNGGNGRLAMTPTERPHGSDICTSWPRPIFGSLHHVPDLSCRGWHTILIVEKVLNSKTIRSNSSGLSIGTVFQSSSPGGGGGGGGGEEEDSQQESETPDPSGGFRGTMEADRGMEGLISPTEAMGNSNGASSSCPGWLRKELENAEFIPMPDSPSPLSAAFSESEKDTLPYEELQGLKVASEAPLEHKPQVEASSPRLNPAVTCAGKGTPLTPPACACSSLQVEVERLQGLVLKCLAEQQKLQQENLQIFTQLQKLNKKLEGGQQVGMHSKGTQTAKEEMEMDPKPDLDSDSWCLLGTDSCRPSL
The settings on record: at 0.1 µM.

Chain of Serine/threonine-protein kinase Nek7 (Homo sapiens) (Q8TDX7 whole entry, looked up): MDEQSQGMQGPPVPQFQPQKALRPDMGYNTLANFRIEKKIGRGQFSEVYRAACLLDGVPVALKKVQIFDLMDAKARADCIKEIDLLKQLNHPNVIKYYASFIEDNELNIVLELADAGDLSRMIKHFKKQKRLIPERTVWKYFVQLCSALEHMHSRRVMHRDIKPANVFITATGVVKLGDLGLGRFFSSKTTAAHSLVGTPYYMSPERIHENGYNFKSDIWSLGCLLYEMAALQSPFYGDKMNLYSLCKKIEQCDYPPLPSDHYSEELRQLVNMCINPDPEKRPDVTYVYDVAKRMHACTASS
Chain of Serine/threonine-protein kinase Nek6 (Homo sapiens) (Q9HC98 whole entry): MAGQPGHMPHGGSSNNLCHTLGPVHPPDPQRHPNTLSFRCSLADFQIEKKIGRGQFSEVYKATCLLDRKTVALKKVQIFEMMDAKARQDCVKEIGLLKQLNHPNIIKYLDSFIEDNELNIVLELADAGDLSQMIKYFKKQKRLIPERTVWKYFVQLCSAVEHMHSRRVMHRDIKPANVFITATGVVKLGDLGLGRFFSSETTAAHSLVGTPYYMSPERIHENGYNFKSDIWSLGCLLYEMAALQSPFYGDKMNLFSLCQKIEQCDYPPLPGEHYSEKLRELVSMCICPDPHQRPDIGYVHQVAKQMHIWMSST
Chain of Sphingosine kinase 1 (Homo sapiens) (Q9NYA1 whole entry): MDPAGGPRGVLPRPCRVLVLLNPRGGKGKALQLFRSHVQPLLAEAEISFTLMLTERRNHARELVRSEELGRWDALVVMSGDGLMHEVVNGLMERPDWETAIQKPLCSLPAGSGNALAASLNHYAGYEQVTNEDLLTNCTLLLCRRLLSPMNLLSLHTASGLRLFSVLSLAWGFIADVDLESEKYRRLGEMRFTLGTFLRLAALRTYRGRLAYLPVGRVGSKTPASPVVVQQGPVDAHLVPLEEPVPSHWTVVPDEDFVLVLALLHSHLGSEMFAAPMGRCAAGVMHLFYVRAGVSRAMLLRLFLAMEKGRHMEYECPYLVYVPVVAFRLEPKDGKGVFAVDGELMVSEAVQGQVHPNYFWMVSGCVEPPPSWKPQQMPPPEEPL

For the molecule `NS(=O)(=O)c1ccc(N/N=C2\C(=O)Nc3cccc(CCc4ccncc4)c32)cc1`, the inhibition in [1] was 3.16%; in assay [2] it was 0%; in [3], -4.51%; in [4], 5.35%; in [5], 2.3%; in assay [6] it was -0.34%. Further, the inhibition in assay [7] is 1.3%; in assay [8], 0.73%; in assay [9], -2.12%; in assay [10] it was -0.26%; in assay [11], 3.03%; in assay [12] it was 2.1%. The inhibition in assay [13] is 1.7%; in [14], 1.25%; in assay [15], 0.63%; in [16], -2.2%; in [17] it was -0.1%; in assay [18], 0.71%. For the same molecule, the inhibition in assay [19] stood at 0.86%; in assay [20], 2.93%.

Usually inhibition stands for the drop in the measured response relative to a control, in per cent.
